A number with no mark means an inactive call. For some of these results: Measured potencies and affinities stand elsewhere. Active and inactive are the calls of the source. Unless noted, the rule behind the calls is not given here.
Legend:
[1] = antimalarial activity against Dd2 strain (AID 2302;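 active = growth inhibition above 50% at the single 2 µM test dose, taken to imply half-maximal potency below 2 µM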;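 note: 0% = DMSO untreated growth and 100% = chloroquine plus artemisinin killed control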); details: P. falciparum Dd2 in RBCs, LDH growth readout, 72 h; at 2 µM; stronger effect = higher value
[2] = human hepatoma cell viability loss – ATP luminescence, cytotoxicity control for P. falciparum antimalarial project, primary screen (AID 2303;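 active = inhibition above 50%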;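 note: 0% = DMSO wells and 100% = digitonin-killed cells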); details: HepG2 viability, 24-48 h, at 10 µM, stronger effect = higher value
[3] = target: L-lactate dehydrogenase (Plasmodium falciparum (isolate CDC / Honduras)) (UniProt Q27743); assay: PfLDH activity inhibition – cell lysate, 3D7 strain, counter-screen for P. falciparum growth inhibition project (AID 2304);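 note: 0% = vehicle and 100% = reference inhibitor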; details: P. falciparum 3D7 crude extract, LDH APAD/NBT absorbance; at 2 µM; stronger effect = higher value
[4] = inhibition of 3D7 malaria parasite growth – strain 3D7 (AID 2306);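 note: 0% = DMSO wells and 100% = chloroquine plus artemisinin control wells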; details: P. falciparum 3D7 erythrocytic growth, LDH absorbance, 72 h; at 2 µM; stronger effect = higher value
[5] = target: Calcium-dependent protein kinase 1 (Plasmodium falciparum (isolate 3D7)) (UniProt P62344); assay: PfCDPK1 kinase inhibitors, biochemical, TCAMS library (AID 1159585; cut-off not given, nearly all actives have IC50 up to about 0.98 µM;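 note: inhibitors leave more ATP so luminescence rises with inhibition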); details: recombinant PfCDPK1, Kinase-Glo ATP depletion luminescence
[6] = target: Plasmodium falciparum protein kinase 6 (PK6, PF3D7_1337100) (UniProt Q8IDW1); assay: PfPK6 kinase inhibitors, biochemical, TCAMS library (AID 1159586); details: recombinant PfPK6, Kinase-Glo ATP depletion luminescence
[7] = target: Protein kinase 7 (PK7), Plasmodium falciparum 3D7 (PF3D7_0213400) (UniProt Q7YTF7); assay: inhibition of Plasmodium PK7 catalytic activity – biochemical, TCAMS antimalarial set, Kinase-Glo luminescence (AID 1159587); details: recombinant PfPK7, Kinase-Glo ATP depletion luminescence
[8] = target: Calcium-dependent protein kinase 4 (Plasmodium falciparum (isolate 3D7)) (UniProt Q8IBS5); assay: PfCDPK4 kinase inhibitors, biochemical, TCAMS library (AID 1159588; cut-off not given, nearly all actives have IC50 up to about 0.91 µM); details: recombinant PfCDPK4, Kinase-Glo ATP depletion luminescence
Sequence of Calcium-dependent protein kinase 4 (Plasmodium falciparum (isolate 3D7)) (Q8IBS5 whole entry, looked up): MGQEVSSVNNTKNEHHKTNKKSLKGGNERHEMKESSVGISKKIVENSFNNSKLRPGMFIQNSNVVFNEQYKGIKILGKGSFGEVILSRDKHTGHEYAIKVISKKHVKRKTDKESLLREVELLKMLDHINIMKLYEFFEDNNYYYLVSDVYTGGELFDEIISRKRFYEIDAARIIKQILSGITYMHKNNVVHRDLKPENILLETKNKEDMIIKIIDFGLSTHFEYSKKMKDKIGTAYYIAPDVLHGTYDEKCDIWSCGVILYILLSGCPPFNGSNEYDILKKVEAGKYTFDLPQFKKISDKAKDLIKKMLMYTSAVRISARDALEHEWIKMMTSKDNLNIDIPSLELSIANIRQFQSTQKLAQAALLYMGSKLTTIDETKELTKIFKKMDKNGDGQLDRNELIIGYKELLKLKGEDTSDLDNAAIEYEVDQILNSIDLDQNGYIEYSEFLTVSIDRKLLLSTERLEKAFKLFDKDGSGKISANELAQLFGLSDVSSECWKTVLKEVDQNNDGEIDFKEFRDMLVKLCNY

Sequence of Calcium-dependent protein kinase 1 (Plasmodium falciparum (isolate 3D7)) (P62344 whole entry, looked up): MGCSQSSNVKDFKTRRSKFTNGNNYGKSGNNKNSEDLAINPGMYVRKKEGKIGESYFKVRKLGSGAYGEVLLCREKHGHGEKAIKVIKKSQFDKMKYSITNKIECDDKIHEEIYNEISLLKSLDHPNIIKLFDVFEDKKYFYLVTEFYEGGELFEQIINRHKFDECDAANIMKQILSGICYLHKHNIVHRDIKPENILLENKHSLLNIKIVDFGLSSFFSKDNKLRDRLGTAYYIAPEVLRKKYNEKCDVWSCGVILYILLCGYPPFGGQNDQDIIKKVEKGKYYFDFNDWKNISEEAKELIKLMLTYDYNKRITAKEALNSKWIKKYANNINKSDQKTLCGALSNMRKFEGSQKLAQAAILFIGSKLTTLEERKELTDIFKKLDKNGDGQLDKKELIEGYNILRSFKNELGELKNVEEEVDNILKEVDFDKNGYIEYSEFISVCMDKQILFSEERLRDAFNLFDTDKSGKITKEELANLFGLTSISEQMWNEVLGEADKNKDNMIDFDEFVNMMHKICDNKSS
Sequence of Plasmodium falciparum protein kinase 6 (PK6, PF3D7_1337100) (Q8IDW1 1-305): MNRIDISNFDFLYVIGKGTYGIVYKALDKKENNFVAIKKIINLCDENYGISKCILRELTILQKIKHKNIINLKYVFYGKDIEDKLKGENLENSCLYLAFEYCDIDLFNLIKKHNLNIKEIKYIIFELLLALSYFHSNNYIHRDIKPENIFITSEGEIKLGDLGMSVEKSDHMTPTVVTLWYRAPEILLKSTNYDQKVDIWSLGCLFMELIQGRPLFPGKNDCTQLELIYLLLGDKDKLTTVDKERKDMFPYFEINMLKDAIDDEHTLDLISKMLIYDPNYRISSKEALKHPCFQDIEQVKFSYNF
Sequence of L-lactate dehydrogenase (Plasmodium falciparum (isolate CDC / Honduras)) (Q27743 whole entry, looked up): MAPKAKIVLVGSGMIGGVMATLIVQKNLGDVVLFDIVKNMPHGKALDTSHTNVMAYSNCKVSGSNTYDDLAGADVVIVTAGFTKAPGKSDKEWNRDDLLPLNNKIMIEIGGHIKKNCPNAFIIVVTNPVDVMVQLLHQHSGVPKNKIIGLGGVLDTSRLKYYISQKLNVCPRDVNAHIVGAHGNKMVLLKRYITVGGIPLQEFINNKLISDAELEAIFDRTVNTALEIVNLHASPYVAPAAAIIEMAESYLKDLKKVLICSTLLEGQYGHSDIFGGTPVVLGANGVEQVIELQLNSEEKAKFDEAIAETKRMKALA
Sequence of Protein kinase 7 (PK7), Plasmodium falciparum 3D7 (PF3D7_0213400) (Q7YTF7 1-343): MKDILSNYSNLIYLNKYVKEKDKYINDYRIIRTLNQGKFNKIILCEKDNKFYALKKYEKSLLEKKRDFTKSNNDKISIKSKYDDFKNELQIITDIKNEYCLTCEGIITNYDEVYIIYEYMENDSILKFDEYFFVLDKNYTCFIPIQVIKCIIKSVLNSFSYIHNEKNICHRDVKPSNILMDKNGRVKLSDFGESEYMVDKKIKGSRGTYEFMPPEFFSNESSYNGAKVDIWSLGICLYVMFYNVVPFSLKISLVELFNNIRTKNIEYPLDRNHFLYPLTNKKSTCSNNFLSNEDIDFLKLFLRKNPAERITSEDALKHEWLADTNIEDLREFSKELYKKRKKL

CC(C)NCC(O)Cn1c2ccc(Br)cc2c2cc(Br)ccc21 (stereo not given)
growth inhibition [1]: 100% (active)
inhibition [2]: 100% (active)
inhibition [3]: -1%
growth inhibition [4]: 99% (active)
outcome [5]: inactive
outcome [6]: inactive
outcome [7]: inactive
outcome [8]: inactive

CCN(CC)CCCN(C(=O)c1cc2c(C)nn(-c3ccccc3)c2s1)c1nc(-c2ccc(OC)cc2)cs1
growth inhibition [1]: 32%
inhibition [2]: 12%
inhibition [3]: -7%
growth inhibition [4]: 89% (active)
outcome [5]: inactive
outcome [6]: inactive
outcome [7]: inactive
outcome [8]: inactive

Cc1sc(C)c(C(F)(F)F)c1CNCCCNc1cc(=O)c2ccccc2[nH]1
growth inhibition [1]: 43%
inhibition [2]: -3%
inhibition [3]: -1%
growth inhibition [4]: 96% (active)
outcome [5]: inactive
outcome [6]: inactive
outcome [7]: inactive
outcome [8]: inactive

CCCOc1ccc(N2C(N)=NC(N)=NC2(C)C)cc1
growth inhibition [1]: 2%
inhibition [2]: 1%
inhibition [3]: -6%
growth inhibition [4]: 97% (active)
outcome [5]: inactive
outcome [6]: inactive
outcome [7]: inactive
outcome [8]: inactive

NC(N)=Nc1ccc(C(=O)O)c(O)c1
growth inhibition [1]: 1%
inhibition [2]: -3%
inhibition [3]: -3%
growth inhibition [4]: 94% (active)
outcome [5]: inactive
outcome [6]: inactive
outcome [7]: inactive
outcome [8]: inactive

CCOC(=O)c1ccc(-c2cnoc2-c2cc(CC)c(OC)cc2O)o1
growth inhibition [1]: 97% (active)
inhibition [2]: 12%
inhibition [3]: 1%
growth inhibition [4]: 101% (active)
outcome [5]: inactive
outcome [6]: inactive
outcome [7]: inactive
outcome [8]: inactive

N#Cc1ccc2c(c1)CCN(CCC1CCC(NC(=O)/C=C/c3cccc4ccccc34)CC1)CC2 (stereo not given)
growth inhibition [1]: 12%
inhibition [2]: 16%
inhibition [3]: -6%
growth inhibition [4]: 96% (active)
outcome [5]: inactive
outcome [6]: inactive
outcome [7]: inactive
outcome [8]: inactive

c1ccc(CNCc2cccc(-c3ccc(-c4nc5ccccc5[nH]4)cc3)c2)cc1
growth inhibition [1]: 39%
inhibition [2]: 10%
inhibition [3]: -5%
growth inhibition [4]: 97% (active)
outcome [5]: inactive
outcome [6]: inactive
outcome [7]: inactive
outcome [8]: inactive

COc1ccc(NC(=O)Nc2ccc(-c3ccccc3)cc2)cc1Cn1nc(Cl)c(N2CCCNCC2)cc1=O
growth inhibition [1]: 84% (active)
inhibition [2]: 18%
inhibition [3]: 0%
growth inhibition [4]: 102% (active)
outcome [5]: inactive
outcome [6]: inactive
outcome [7]: inactive
outcome [8]: inactive

COc1cc2nc(N3CCC(CNC(=O)c4ccc(-c5cccc(C#N)c5)cc4)CC3)nc(N)c2cc1OC
growth inhibition [1]: 100% (active)
inhibition [2]: 18%
inhibition [3]: 6%
growth inhibition [4]: 100% (active)
outcome [5]: inactive
outcome [6]: inactive
outcome [7]: inactive
outcome [8]: inactive

CC(C)(C)c1ccc(NC(=O)c2cccc(CN3CCCN(Cc4cccc(C#N)c4)CC3)c2)cc1
growth inhibition [1]: 12%
inhibition [2]: 39%
inhibition [3]: 4%
growth inhibition [4]: 97% (active)
outcome [5]: inactive
outcome [6]: inactive
outcome [7]: inactive
outcome [8]: inactive

c1ccc2cc(CNCCCN3CCN(CCCNCc4ccc5ccccc5c4)CC3)ccc2c1
growth inhibition [1]: 65% (active)
inhibition [2]: 60% (active)
inhibition [3]: 2%
growth inhibition [4]: 100% (active)
outcome [5]: inactive
outcome [6]: inactive
outcome [7]: inactive
outcome [8]: inactive

CN(C)CCNCc1ccc(-c2ccc3c(Nc4ccc(F)cc4Cl)ccnc3c2)o1
growth inhibition [1]: 100% (active)
inhibition [2]: 31%
inhibition [3]: -9%
growth inhibition [4]: 100% (active)
outcome [5]: inactive
outcome [6]: inactive
outcome [7]: inactive
outcome [8]: inactive

COc1nc2c(CCN3CC[C@H](NCc4cc(C#N)c5c(c4)CCO5)[C@H](O)C3)ccnc2cc1F
growth inhibition [1]: 71% (active)
inhibition [2]: 31%
inhibition [3]: -9%
growth inhibition [4]: 99% (active)
outcome [5]: inactive
outcome [6]: inactive
outcome [7]: inactive
outcome [8]: inactive

c1cc(CNCCc2ccncc2)cc(-c2ccc(-c3nc4ccccc4[nH]3)s2)c1
growth inhibition [1]: 97% (active)
inhibition [2]: 1%
inhibition [3]: -3%
growth inhibition [4]: 101% (active)
outcome [5]: inactive
outcome [6]: inactive
outcome [7]: inactive
outcome [8]: inactive

Cc1ccc(C)c(Cn2c(N3CCC(C(=O)NCc4cccs4)CC3)nc3ccccc32)c1
growth inhibition [1]: 73% (active)
inhibition [2]: -2%
inhibition [3]: -6%
growth inhibition [4]: 89% (active)
outcome [5]: inactive
outcome [6]: inactive
outcome [7]: inactive
outcome [8]: inactive

CC(C)c1ccc(N2CCN(CCCCNC(=O)c3ccc(NC(=O)c4cc(Cl)cc(Cl)c4)cc3)CC2)cc1
growth inhibition [1]: 86% (active)
inhibition [2]: 12%
inhibition [3]: 8%
growth inhibition [4]: 101% (active)
outcome [5]: inactive
outcome [6]: inactive
outcome [7]: inactive
outcome [8]: inactive

Cc1cccc2[nH]c(-c3cccc(-c4ccc(NC(=O)CS(C)(=O)=O)cc4)c3)nc12
growth inhibition [1]: 8%
inhibition [2]: 3%
inhibition [3]: -8%
growth inhibition [4]: 85% (active)
outcome [5]: inactive
outcome [6]: inactive
outcome [7]: inactive
outcome [8]: inactive

Cc1cc(-c2cccc(CNC3CCN(C)CC3)c2)ccc1S(=O)(=O)NCCN1CCCC1
growth inhibition [1]: 0%
inhibition [2]: 18%
inhibition [3]: 0%
growth inhibition [4]: 100% (active)
outcome [5]: inactive
outcome [6]: inactive
outcome [7]: inactive
outcome [8]: inactive

CN(C)c1ccc(CN2CCC(CNC(=O)c3cc(-c4cccc(F)c4)cs3)C2)cc1 (stereo not given)
growth inhibition [1]: 13%
inhibition [2]: 48%
inhibition [3]: 0%
growth inhibition [4]: 96% (active)
outcome [5]: inactive
outcome [6]: inactive
outcome [7]: inactive
outcome [8]: inactive

Source: PubChem BioAssay
